Assay [1] deals with rat Neurotensin Receptor (NTS), Ntsr1 (gene 366274) (UniProt P20789). In words: NVS_GPCR_rNTS: NovaScreen (NVS) G Protein-Coupled Receptor Assay for rat Neurotensin Receptor (NTS) (AID 2283308). The procedure:
(§1) NVS_GPCR_rNTS is a biochemical, single-readout assay that uses extracted gene-proteins from Rat forebrain membranes in a tissue-based cell-free assay. Measurements were taken 1 hour after chemical dosing in a 48-well plate.NVS_GPCR_rNTS is one of one assay component(s) measured or calculated from the NVS_GPCR_rNTS assay. It is designed to make measurements of radioligand binding, a form of binding reporter, as detected with scintillation counting signals by Filter-based radiodetection technology.Data from the assay component NVS_GPCR_rNTS was analyzed into 1 assay endpoint. This assay endpoint, NVS_GPCR_rNTS, was analyzed in the positive analysis fitting direction relative to DMSO as the negative control and baseline of activity. […] Furthermore, this assay endpoint can be referred to as a primary readout, because the performed assay has only produced 1 assay endpoint. […]
(§2) Binding assays used specific radioligands (tritiated, iodinated) with non-radioactive competitive displacement ligands in agonist or antagonist protocols (as indicated) and various reference compounds and inhibitors to titrate specific binding to receptors and transporters. Most enzyme assays (CYPs, kinases, phosphatases, proteases, HDACs) used recombinant protein and specific substrates (fluorescence mostly, some colorimetric and radioactive) and inhibitors, followed by a biochemical separation of substrate and product. […]

Assay [2] concerns the target Metabotropic glutamate receptor 1 (Rattus norvegicus) (UniProt P23385). As to the kind of experiment: NVS_GPCR_rmMGluR1: NovaScreen (NVS) G Protein-Coupled Receptor Assay for rat Glutamate Metabotropic Receptor 1 (MGluR1) (AID 2283305). The procedure, abridged: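 Binding to native receptor from rat cerebellum extract, measured as displacement of a radioligand (scintillation counting, filter separation) after 1 hour. Compounds tested at 25 uM in duplicate, then titrated to a 50 uM maximum.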

In assay [3] the target is rat Somatostatin Receptor (SST), Sstr1 (gene 25033) (UniProt P28646). As to the kind of experiment: NVS_GPCR_rSST: NovaScreen (NVS) G Protein-Coupled Receptor Assay for rat Somatostatin Receptor (SST) (AID 2283314). The procedure, abridged:
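Single-concentration duplicate screen (25 uM), then concentration-response up to 50 uM for chemicals passing a threshold such as 30% inhibition. Membranes came from rat forebrain. Binding was measured 1 h post-dose by filter radiodetection and scintillation, relative to DMSO.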

Assay [4] deals with rat Neurokinin-1 Receptor (NK1), Tacr1 (gene 24807) (UniProt P14600). In words: NVS_GPCR_rNK1: NovaScreen (NVS) G Protein-Coupled Receptor Assay for rat Neurokinin-1 Receptor (NK1) (AID 2283309). The procedure, abridged:
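Competitive radioligand binding to NK1 in rat submaxillary membranes, 1 h incubation, filtration and scintillation read-out. Compounds first screened at 25 uM in duplicate, then concentration-response for actives; signal loss relative to DMSO.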

Assay [5] has as its target rat Corticotropin Releasing Factor Receptor (CRF), Crhr1 (gene 58959) (UniProt P35353). As to the kind of experiment: NVS_GPCR_rCRF: NovaScreen (NVS) G Protein-Coupled Receptor Assay for rat Corticotropin Releasing Factor Receptor (CRF) (AID 2283300). The procedure:
as §1, with “NVS_GPCR_rCRF” for “NVS_GPCR_rNTS”, “cortical” for “forebrain”, “2 hours” for “1 hour”, “96-well plate.NVS_GPCR_rCRF” for “48-well plate.NVS_GPCR_rNTS”, “[…]” for “Filter-based”, “NVS_GPCR_rCRF,” for “NVS_GPCR_rNTS,”
as §2

Assay [6] deals with rat Histamine Receptor (H3), Hrh3 (gene 85268) (UniProt Q9QYN8). As to the kind of experiment: NVS_GPCR_rH3: NovaScreen (NVS) G Protein-Coupled Receptor Assay for rat Histamine Receptor (H3) (AID 2283303). The procedure, abridged:
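Filter-binding radioligand competition on rat forebrain membranes, 1 h incubation; compounds screened at 25 µM in duplicate and followed in concentration series to 50 µM, loss of bound signal vs DMSO.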

Another assay deals with Adra2b (gene 24174) (UniProt P19328). As to the kind of experiment: NVS_GPCR_rmAdra2B: NovaScreen (NVS) G Protein-Coupled Receptor Assay for hybird cells Adrenergic, Alpha 2B Receptor (Adra2B) (AID 2283306). The procedure, abridged: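 Compounds screened first at 25 uM in duplicate, with actives followed up in concentration-response; specific radioligand displacement from hybrid neuroglioma/blastoma cell membrane preparations measured by filter scintillation counting after 1 h, normalized to DMSO.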

In assay [7] the target is rat Opioid Receptor, Non-selective Sodium (Na+) Binding, Oprm1 (gene 25601) (UniProt P33535). In words: NVS_GPCR_rOpiate_NonSelectiveNa: NovaScreen (NVS) G Protein-Coupled Receptor Assay for rat Opioid Receptor, Non-selective Sodium (Na+) Binding (AID 2283311). The procedure, abridged: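 Filtration radioligand binding on rat forebrain membrane preparations, read 1.5 h after dosing. Single-concentration 25 µM primary screen in duplicate, followed by singleton concentration series to 50 µM max for actives; DMSO baseline.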

Assay [8] deals with human Neonicotinoid receptor (NNR), CHRNA2 (gene 1135) (UniProt Q15822). In words: NVS_LGIC_hNNR_NBungSens: NovaScreen (NVS) Ligand-Gated Ion Channel Assay for human Neonicotinoid receptor (NNR) (AID 2283313). The method, boiled down:
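Compounds first screened in duplicate at 25 uM, then actives re-tested in single-replicate dose series up to 50 uM. Binding measured as displacement of specific radioligand from neuroblastoma membrane receptors after 2 h, scintillation read on filters.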

Assay [9] deals with rat Gamma-Aminobutyric Acid Type B Receptor (GABBR), Gabbr1 (gene 81657) (UniProt Q9Z0U4). In words: NVS_GPCR_rGABBR: NovaScreen (NVS) G Protein-Coupled Receptor Assay for rat Gamma-Aminobutyric Acid Type B Receptor (GABBR) (AID 2283301). The procedure:
NVS_GPCR_rGABBR is a biochemical, single-readout assay that uses extracted gene-proteins from Rat cortical membranes in a tissue-based cell-free assay. Measurements were taken 1 hour after chemical dosing in a 96-well plate.NVS_GPCR_rGABBR is one of one assay component(s) measured or calculated from the NVS_GPCR_rGABBR assay. It is designed to make measurements of radioligand binding, a form of binding reporter, as detected with scintillation counting signals by Filter-based radiodetection technology.Data from the assay component NVS_GPCR_rGABBR was analyzed into 1 assay endpoint. This assay endpoint, NVS_GPCR_rGABBR, was analyzed in the positive analysis fitting direction relative to DMSO as the negative control and baseline of activity. Using a type of binding reporter, loss-of-signal activity can be used to understand changes in the binding as they relate to the gene Gabbr1. Furthermore, this assay endpoint can be referred to as a primary readout, because the performed assay has only produced 1 assay endpoint. To generalize the intended target to other relatable targets, this assay endpoint is annotated to the gpcr intended target family, where the subfamily is metabotropic glutamate receptor. […]

This is an account of results in PubChem BioAssay (EPA / NIEHS).

Structures are written as SMILES. Inconclusive results are not listed. Some structures have more than one record in an assay (separate samples or runs), and their calls can disagree. Activity calls are given as the source filed them. The calls were made as follows: active = hit-call score of the fitted dose curve at least 0.9, where 1 is the maximum; inconclusive = response in the unintended direction; inactive = score below 0.9.

Chain of Metabotropic glutamate receptor 1 (Rattus norvegicus) (P23385 whole entry, looked up): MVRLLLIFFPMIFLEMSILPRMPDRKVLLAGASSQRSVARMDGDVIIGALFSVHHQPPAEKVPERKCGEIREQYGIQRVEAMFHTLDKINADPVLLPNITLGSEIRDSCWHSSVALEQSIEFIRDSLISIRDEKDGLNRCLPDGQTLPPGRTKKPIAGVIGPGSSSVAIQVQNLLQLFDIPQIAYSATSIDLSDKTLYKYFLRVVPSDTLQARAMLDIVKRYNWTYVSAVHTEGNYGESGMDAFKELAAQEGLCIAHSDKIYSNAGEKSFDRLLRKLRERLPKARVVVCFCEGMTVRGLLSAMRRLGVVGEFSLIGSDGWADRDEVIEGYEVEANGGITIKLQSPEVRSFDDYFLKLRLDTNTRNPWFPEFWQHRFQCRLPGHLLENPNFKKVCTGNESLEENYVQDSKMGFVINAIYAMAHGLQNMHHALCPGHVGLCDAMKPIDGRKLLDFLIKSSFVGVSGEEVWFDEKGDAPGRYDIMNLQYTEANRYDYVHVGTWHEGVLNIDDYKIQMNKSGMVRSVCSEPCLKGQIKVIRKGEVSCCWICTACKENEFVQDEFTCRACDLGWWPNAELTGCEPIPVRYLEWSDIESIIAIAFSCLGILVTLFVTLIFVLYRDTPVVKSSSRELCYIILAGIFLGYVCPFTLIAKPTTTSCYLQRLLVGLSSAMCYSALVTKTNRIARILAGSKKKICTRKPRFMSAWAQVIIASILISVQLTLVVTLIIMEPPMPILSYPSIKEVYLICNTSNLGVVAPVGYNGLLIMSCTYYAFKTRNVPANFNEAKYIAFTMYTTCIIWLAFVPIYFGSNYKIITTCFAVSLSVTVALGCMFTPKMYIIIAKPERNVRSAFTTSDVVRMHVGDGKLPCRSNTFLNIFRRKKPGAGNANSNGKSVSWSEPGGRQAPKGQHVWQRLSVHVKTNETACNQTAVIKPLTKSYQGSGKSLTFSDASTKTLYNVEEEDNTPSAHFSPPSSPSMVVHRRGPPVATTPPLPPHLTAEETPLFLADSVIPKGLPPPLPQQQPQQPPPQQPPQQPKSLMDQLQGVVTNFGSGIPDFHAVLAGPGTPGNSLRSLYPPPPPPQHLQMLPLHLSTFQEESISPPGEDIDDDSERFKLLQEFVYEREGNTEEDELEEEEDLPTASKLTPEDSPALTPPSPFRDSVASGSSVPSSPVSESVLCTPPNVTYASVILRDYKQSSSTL
Chain of rat Neurokinin-1 Receptor (NK1), Tacr1 (gene 24807) (P14600 whole entry, looked up): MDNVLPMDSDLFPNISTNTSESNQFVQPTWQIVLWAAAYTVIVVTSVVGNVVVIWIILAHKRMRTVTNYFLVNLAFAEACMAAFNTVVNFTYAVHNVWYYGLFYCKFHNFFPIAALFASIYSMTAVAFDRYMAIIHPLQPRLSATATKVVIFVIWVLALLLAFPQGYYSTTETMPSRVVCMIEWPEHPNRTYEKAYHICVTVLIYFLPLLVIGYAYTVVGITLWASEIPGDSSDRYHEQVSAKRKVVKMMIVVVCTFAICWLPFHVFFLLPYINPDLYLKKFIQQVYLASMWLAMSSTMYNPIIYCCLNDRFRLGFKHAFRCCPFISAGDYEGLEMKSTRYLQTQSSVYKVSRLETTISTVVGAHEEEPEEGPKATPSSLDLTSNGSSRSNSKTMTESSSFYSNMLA
Chain of rat Somatostatin Receptor (SST), Sstr1 (gene 25033) (P28646 whole entry, looked up): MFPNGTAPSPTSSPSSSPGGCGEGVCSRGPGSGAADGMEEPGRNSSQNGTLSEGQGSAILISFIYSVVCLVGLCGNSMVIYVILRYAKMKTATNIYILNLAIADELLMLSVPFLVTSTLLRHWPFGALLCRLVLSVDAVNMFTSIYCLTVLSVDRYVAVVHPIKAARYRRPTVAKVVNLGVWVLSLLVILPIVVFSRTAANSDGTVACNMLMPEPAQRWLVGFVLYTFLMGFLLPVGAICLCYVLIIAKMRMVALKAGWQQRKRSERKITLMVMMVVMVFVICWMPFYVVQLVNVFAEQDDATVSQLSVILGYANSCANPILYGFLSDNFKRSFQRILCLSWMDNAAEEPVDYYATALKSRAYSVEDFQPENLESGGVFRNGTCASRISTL
Chain of rat Opioid Receptor, Non-selective Sodium (Na+) Binding, Oprm1 (gene 25601) (P33535 whole entry, looked up): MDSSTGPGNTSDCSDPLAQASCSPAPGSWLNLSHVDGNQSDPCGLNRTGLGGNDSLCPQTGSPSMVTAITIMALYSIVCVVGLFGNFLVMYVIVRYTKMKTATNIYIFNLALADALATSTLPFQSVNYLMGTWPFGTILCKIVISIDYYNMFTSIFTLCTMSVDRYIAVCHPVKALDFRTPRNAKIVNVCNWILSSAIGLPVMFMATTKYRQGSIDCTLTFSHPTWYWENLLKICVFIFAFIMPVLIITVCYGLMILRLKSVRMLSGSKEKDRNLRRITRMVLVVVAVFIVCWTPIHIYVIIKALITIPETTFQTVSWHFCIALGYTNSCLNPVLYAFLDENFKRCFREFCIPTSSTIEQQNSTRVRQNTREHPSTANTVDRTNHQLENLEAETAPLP
Chain of Adra2b (gene 24174) (P19328 whole entry, looked up): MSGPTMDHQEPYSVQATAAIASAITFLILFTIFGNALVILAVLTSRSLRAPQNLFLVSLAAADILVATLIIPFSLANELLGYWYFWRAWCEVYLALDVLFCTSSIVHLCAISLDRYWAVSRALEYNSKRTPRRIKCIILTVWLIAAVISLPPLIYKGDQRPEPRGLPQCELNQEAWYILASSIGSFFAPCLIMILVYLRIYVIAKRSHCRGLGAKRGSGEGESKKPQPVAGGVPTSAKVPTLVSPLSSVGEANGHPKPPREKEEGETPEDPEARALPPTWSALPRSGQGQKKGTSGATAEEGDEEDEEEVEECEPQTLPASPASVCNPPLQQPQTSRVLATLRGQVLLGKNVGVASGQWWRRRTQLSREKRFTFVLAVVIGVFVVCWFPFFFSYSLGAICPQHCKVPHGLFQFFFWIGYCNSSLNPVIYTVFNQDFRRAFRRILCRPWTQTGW
Chain of human Neonicotinoid receptor (NNR), CHRNA2 (gene 1135) (Q15822 whole entry, looked up): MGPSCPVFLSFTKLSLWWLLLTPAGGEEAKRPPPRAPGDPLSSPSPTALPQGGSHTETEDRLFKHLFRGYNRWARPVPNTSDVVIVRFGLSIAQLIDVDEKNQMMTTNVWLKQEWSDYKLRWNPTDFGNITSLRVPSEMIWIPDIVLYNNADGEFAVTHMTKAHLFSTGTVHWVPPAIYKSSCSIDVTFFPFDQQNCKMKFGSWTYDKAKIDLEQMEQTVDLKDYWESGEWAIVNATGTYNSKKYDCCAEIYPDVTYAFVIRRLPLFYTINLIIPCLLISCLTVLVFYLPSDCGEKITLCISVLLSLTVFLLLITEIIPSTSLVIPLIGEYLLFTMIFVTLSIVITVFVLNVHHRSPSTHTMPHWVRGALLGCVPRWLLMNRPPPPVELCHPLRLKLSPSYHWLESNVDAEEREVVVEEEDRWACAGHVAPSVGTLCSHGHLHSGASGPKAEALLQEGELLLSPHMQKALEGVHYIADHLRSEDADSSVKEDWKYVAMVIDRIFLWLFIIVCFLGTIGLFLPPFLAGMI
Chain of rat Corticotropin Releasing Factor Receptor (CRF), Crhr1 (gene 58959) (P35353 whole entry, looked up): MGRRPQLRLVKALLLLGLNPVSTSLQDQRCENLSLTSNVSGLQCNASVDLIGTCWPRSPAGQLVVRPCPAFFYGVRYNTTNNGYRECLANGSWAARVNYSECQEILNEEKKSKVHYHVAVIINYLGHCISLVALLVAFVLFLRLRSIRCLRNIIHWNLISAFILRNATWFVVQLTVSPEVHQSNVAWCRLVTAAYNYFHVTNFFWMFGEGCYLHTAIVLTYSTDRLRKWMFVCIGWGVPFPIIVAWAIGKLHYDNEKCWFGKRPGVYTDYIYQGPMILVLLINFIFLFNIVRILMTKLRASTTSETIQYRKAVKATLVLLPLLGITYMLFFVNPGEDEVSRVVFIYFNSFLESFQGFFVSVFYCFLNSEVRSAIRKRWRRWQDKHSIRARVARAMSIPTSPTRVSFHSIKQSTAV
Chain of rat Neurotensin Receptor (NTS), Ntsr1 (gene 366274) (P20789 whole entry, looked up): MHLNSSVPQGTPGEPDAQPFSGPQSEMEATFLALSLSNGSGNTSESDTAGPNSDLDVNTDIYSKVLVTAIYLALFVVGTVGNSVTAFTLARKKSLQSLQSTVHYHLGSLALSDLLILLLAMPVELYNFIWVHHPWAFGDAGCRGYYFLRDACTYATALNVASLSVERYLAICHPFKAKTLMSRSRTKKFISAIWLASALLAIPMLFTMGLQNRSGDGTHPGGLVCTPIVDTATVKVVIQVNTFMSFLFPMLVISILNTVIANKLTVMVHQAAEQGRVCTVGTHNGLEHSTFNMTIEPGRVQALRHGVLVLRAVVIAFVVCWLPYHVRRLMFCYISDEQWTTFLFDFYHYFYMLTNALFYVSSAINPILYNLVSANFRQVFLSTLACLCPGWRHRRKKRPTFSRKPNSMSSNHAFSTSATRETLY
Chain of rat Histamine Receptor (H3), Hrh3 (gene 85268) (Q9QYN8 whole entry, looked up): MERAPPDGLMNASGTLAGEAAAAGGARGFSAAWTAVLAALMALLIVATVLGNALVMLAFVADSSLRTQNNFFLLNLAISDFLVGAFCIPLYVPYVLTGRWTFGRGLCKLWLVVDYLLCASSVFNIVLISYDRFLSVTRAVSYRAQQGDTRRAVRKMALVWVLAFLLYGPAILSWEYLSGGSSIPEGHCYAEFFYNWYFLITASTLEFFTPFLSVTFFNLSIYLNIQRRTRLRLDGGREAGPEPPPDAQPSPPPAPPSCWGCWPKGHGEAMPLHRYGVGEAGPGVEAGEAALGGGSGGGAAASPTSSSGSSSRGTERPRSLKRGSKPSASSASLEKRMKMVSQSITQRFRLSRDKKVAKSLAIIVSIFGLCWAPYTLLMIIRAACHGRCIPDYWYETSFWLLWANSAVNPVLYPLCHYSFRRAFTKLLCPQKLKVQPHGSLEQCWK

Take `CNC(=O)/C=C(\C)OP(=O)(OC)OC`: the molecule was classed as inactive in assay [1]. Consider `CC(C)N(C(=O)COc1nnc(C(F)(F)F)s1)c1ccc(F)cc1`, for which, in assay [2], the outcome was inactive. In the case of `Oc1cc(Cl)ccc1Oc1ccc(Cl)cc1Cl`, the AC50 (commonly the midpoint of the concentration-response curve, whichever way the signal moves) in assay [3] is 18.7 µM (active). Take `CC(C)(C)C(O)C(Oc1ccc(Cl)cc1)n1cncn1` (stereo not drawn): in [4], the AC50 is 38.2 µM (active) and the call was inactive.

Consider `O=[N+]([O-])c1c(Cl)c(Cl)c(Cl)c(Cl)c1Cl`, for which, in [5], the outcome was inactive.

Regarding `N#Cc1c(Cl)c(Cl)c(Cl)c(C#N)c1Cl`, the call in [2] was inactive. As for `O=C(Nc1ccccc1)Nc1cnns1`, the molecule was called inactive (in [5]; in [6]; with Adra2b (gene 24174); in [4]; in assay [7]). On to `O=S(=O)(O)C(F)(F)C(F)(F)C(F)(F)C(F)(F)C(F)(F)C(F)(F)C(F)(F)C(F)(F)F`, for which, in assay [3], the molecule was called inactive. For the molecule `CCCN(CCOc1c(Cl)cc(Cl)cc1Cl)C(=O)n1ccnc1`, the half-maximal activity concentration (AC50) with Adra2b (gene 24174) was 3.65 µM (active). In addition, in assay [4], the molecule was called inactive. Take `CCOCN(C(=O)CCl)c1c(C)cccc1CC`: the molecule was called inactive in assay [7]. As to `CCC(C)(C)C(=O)OC1=C(c2ccc(Cl)cc2Cl)C(=O)OC12CCCCC2`, the outcome in assay [8] was inactive.

Consider `CC[C@H](C)[C@H]1O[C@]2(C=C[C@@H]1C)C[C@@H]1C[C@@H](C/C=C(\C)[C@@H](O[C@H]3C[C@H](OC)[C@@H](O[C@H]4C[C@H](OC)[C@@H](O)[C@H](C)O4)[C@H](C)O3)[C@@H](C)/C=C/C=C3\CO[C@@H]4[C@H](O)C(C)=C[C@@H](C(=O)O1)[C@]34O)O2` (tested in a mixture with another compound), for which, in [2], the AC50 was 9.49 µM (active). For the same molecule, the result in assay [3] was inactive.

In the case of `Oc1ccc(Cl)cc1Cc1ccccc1`, the molecule was classed as inactive in assay [9] and in [4]. Besides, in assay [3], the AC50 is 25.2 µM (active). Turning to `O=[N+]([O-])/N=C1\NCCN1Cc1ccc(Cl)nc1`, the half-maximal activity concentration (AC50) in assay [8] was 8.29 µM (active).
